Measurements taken from PubChem BioAssay AID2533 (National Center for Advancing Translational Sciences (NCATS), 2010).
Records with an inconclusive call do not appear. A number with no mark means an inactive call. The source made the active and inactive calls. The call rests on the fitted dose curve; in most records, active means well fitted activation curve with a large enough effect; inconclusive means small, poorly fitted or top-dose-only effect; inactive means flat fitted curve, though single readings scatter.

target: Pyruvate kinase PKM (Homo sapiens) (UniProt P14618); assay: Confirmation Concentration-Response Assay for Activators of Human Muscle isoform 2 Pyruvate Kinase: for Probe SAR; conditions: purified PKM2, ATP generation, Kinase-Glo luminescence; series mostly up to 57.5 µM; activity change, positive = activation: at the top concentration; further: nearly all actives have a fitted effect of over 60% in size; on activity change, positive = activation: % of control where 0% means no effect
Sequence (P14618 whole entry, looked up, canonical isoform): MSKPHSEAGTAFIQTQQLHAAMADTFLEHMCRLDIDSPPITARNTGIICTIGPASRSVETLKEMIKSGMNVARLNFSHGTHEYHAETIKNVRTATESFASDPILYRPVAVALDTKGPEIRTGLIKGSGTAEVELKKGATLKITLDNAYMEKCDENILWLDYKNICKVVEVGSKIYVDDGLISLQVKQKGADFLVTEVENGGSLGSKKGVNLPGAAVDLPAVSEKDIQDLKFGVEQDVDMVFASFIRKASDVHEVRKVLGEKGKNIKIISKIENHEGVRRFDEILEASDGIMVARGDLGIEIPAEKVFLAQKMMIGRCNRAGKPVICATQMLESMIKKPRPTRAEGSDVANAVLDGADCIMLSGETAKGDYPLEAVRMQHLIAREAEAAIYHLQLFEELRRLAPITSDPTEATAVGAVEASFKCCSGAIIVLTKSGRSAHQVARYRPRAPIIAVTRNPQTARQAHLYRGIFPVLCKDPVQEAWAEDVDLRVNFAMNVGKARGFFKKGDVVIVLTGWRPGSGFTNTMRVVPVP
Summary of the method: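 ATP generation was detected by luciferase-coupled luminescence (Kinase-Glo). The reaction ran for 1 hour at room temperature with 0.1 mM ADP, 0.5 mM PEP and 0.1 nM purified hPK-M2 in 50 mM imidazole, pH 7.2, with 7 mM MgCl2. The enzyme was set at intermediate activity so activators could be detected.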
Potency means the concentration at half of the fitted maximal effect.

| Structure (SMILES) | activity change, positive = activation [%] | Potency |
| --- | --- | --- |
| Cc1ccc2nc(-c3cccs3)c(Nc3ccccc3)n2c1 | 11.6 |  |
| O=C1CCc2cc(S(=O)(=O)Nc3ccccn3)ccc2N1 | 28.5 |  |
| O=C1CCc2cc(S(=O)(=O)Nc3ccncc3)ccc2N1 | 8.93 |  |
| Cc1ccc2nc(-c3ccc(C)o3)c(NC3CCCC3)n2c1 | 11.9 |  |
| Cc1ccc(NS(=O)(=O)c2cc3c(cc2C)NC(=O)CO3)cc1C |  | 580 nM (active) |
| Cc1ccc(NS(=O)(=O)c2ccc3c(c2)N(C)CCO3)cc1C |  | 18300 nM (active) |
| Cc1cc(N2C(=O)c3ccccc3C2=O)n[nH]1 | 5.78 |  |
| Cc1ccc(NS(=O)(=O)c2ccc3c(c2)CCC(=O)N3)cc1F |  | 517 nM (active) |
| Cc1ccc(NS(=O)(=O)c2cc3c(cc2Cl)CCC(=O)N3)cc1C |  | 163 nM (active) |
| O=C1c2ccccc2C(=O)N1c1cccc2ncccc12 | 3.32 |  |
| Cc1ccccc1NS(=O)(=O)c1ccc2c(c1)CCC(=O)N2 |  | 11600 nM (active) |
| Cc1ccc(N2C(=O)c3ccccc3C2=O)c(C)c1 | 0.597 |  |
| Cc1ccn2c(NCc3ccco3)c(-c3ccccc3)nc2c1 | -5.8 |  |
| Fc1ccccc1-c1ccc(-c2nc3ccc(Cl)cn3c2Nc2ccc(Cl)cc2)o1 | 0.0036 |  |
| O=S1(=O)N=C(Oc2ccccc2F)c2ccccc21 | 12 |  |
| O=S1(=O)N=C(Sc2ccc3c(c2)OCCO3)c2ccccc21 | -17.2 |  |
| COc1ccccc1NS(=O)(=O)c1ccc2c(c1)CCC(=O)N2 |  | 20600 nM (active) |
| Cc1ccc(Nc2c(-c3ccc(C)o3)nc3cccc(C)n23)cc1 | 22.8 |  |
| O=C1c2ccccc2C(=O)N1c1cccc2cccnc12 | 7.05 |  |

| Structure (SMILES) | activity change, positive = activation [%] | Potency |
| --- | --- | --- |
| Cc1ccc(NS(=O)(=O)c2ccc3c(c2)NC(=O)CO3)cc1C |  | 20600 nM (active) |
| Cc1ccc(OC2=NS(=O)(=O)c3ccccc32)cc1 | 13.7 |  |
| Cc1ccc2nc(-c3ccc(C)o3)c(Nc3ccccc3)n2c1 | 5.7 |  |
| O=S(=O)(c1cccc(O)c1)N1CCN(S(=O)(=O)c2c(F)cccc2F)CC1 |  | 580 nM (active) |
| Cc1ccc(NS(=O)(=O)c2ccc3c(c2)CCC(C)(C)O3)cc1C | 30 |  |
| Cc1ccc(NS(=O)(=O)c2ccc3c(c2)CCC(=O)N3)cc1C |  | 651 nM (active) |
| Cc1ccc(NS(=O)(=O)c2ccc3c(c2)oc(=O)n3C)cc1C |  | 10300 nM (active) |
| COc1cccc(OC2=NS(=O)(=O)c3ccccc32)c1 | 8.76 |  |
| CC(=O)Nc1cccc(S(=O)(=O)N2CCCN(S(=O)(=O)c3ccc4c(c3)OCCO4)CC2)c1 |  | 1300 nM (active) |
| Cc1ccc(NS(=O)(=O)c2ccc3c(c2)CC(=O)N3C)cc1C |  | 3660 nM (active) |
| O=S1(=O)N=C(Oc2cccc(-c3ccccc3)c2)c2ccccc21 | -2.19 |  |
| O=S1(=O)N=C(Oc2ccccc2Cl)c2ccccc21 | 9.98 |  |
| COc1cccc(N2C(=O)c3ccccc3C2=O)n1 | 15.7 |  |
| Cc1cc2c(s1)c1cnn(Cc3cc(F)c(F)cc3F)c(=O)c1n2C |  | 1120 nM (active) |
| COc1ccc(N2C(=O)c3ccccc3S2(=O)=O)cc1 | 4.68 |  |
| Cc1ccc(-c2nc3cccc(C)n3c2Nc2ccc(F)cc2)o1 | 12.2 |  |
| O=C1CCc2cc(S(=O)(=O)Nc3ccccc3Cl)ccc2N1 |  | 18300 nM (active) |
| COc1cc(F)c(S(=O)(=O)N2CCN(S(=O)(=O)c3ccc(N)cc3)CC2)c(F)c1 |  | 130 nM (active) |
